Hits are enriched below; roughly 1.9% of the tested compounds scored in any of these assays.
PfHsp40 yeast: rescue of yeast from PfHsp40 toxicity, primary screen, S. cerevisiae, ATP luminescence; AID 504582, 2011; growth rescue, % at 12.5 µM; S. cerevisiae expressing PfHsp40, growth rescue; 340,000 compounds, 0.68% hits; in the data active = growth rescue above about 28%, passing the limit was not always enough; inconclusive = no clear call, values can overlap the other calls;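 also: yeast W303a lacking pdr1 and pdr3 grown in galactose medium; growth measured after three days at 30 °C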
BJeLR lethal: MLPCN primary cell-based screen for lethality selective to Ras in HRASV12 cells | 300,000 compounds, 0.17% hits | inhibition, % (concentration not given with the values) | BJeLR (HRASV12) viability, CellTiter-Glo ATP luminescence, 48 h; in the data active = inhibition above about 50%; inconclusive = no clear call, values can overlap the other calls
PrP UTR inh: inhibition of PrP 5' UTR reporter expression; AID 488862, 2010; cell-based PrP 5' UTR mRNA reporter, plate reader; inhibition, % (no concentration beside the values); 340,000 compounds, 0.35% hits; in the data active = inhibition above about 52%; also: 0 = median of the neutral control wells
RecA intein inh: Mtb RecA intein splicing inhibitors, primary screen, biochemical, fluorescence, HTS; Protein RecA (Mycobacterium tuberculosis (strain ATCC 25618 / H37Rv)), P9WHJ3; cell-free RecA intein splicing; inhibition, % (test concentration not listed); 290,000 compounds, 0.75% hits; AID 2221, 2009; in the data active = inhibition above about 30%; inconclusive = no clear call, values can overlap the other calls;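 also: 0% = vehicle wells and 100% = reference inhibitor control wells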
Target sequence (P9WHJ3 whole entry, looked up): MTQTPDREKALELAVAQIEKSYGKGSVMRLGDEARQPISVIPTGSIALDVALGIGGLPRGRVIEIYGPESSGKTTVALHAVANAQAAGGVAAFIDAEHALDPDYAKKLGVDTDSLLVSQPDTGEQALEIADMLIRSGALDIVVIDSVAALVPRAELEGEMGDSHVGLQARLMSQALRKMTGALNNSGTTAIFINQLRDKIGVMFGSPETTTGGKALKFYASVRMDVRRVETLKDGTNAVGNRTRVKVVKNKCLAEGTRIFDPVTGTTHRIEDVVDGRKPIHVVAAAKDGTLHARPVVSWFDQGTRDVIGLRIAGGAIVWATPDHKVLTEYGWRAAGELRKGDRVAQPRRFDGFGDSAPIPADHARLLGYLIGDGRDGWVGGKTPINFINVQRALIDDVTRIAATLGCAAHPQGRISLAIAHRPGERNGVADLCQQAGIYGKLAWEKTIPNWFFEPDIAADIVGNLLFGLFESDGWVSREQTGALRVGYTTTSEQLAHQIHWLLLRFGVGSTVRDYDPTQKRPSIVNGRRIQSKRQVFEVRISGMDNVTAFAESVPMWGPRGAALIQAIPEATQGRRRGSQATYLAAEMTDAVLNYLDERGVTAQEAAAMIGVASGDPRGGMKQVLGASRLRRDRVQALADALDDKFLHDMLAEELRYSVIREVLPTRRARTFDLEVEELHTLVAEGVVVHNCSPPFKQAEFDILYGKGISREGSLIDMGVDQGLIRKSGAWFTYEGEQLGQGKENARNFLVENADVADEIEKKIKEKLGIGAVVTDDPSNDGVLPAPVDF
PrPC TRFRET: inhibitors of human cell surface prion protein PrPC, primary screen, cell-based, TR-FRET. AID 720596, 2013. 370,000 compounds, 0.43% hits. inhibition, % at 13.8 µM. Major prion protein (Homo sapiens), P04156. TR-FRET read-out; in the data active = inhibition above about 24%; also: 0% = median of the test wells and 100% = reference compound wells
PriA SSB inh: inhibitors of Klebsiella pneumoniae PriA binding to SSB C-terminal tail, primary screen, biochemical, AlphaScreen. PriA–SSB C-terminal tail interaction (Klebsiella pneumoniae). AID 1272365, 2023. AlphaScreen SSBct-PriA binding, biotinylated peptide. 430,000 compounds, 0.6% hits. inhibition, % at 33 µM; in the data active = inhibition mostly above about 37%, no sharp cut-off; inactive = mostly below about 20%;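 also: plate controls were negative control peptide for no effect and reference peptide for full effect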
PrP UTR cherry: prion 5' UTR mRNA inhibition, cherry-pick retest; AID 504592, 2011; cell-based prion protein 5' UTR reporter, plate reader; 1,100 compounds, 48% hits; shares compounds with PrP UTR inh; inhibition, % at 2.5 µM; in the data active = inhibition above about 54%; inconclusive = no clear call, values can overlap the other calls
* hit, by the source's call; i = inactive; ? = inconclusive; / = no result given.

SMILES	PfHsp40 yeast	BJeLR lethal	PrP UTR inh	RecA intein inh	PrPC TRFRET	PriA SSB inh	PrP UTR cherry
COc1ccc(OCc2cccc(C(=O)O)c2)cc1	1	42	93*	-1	-1	-19	94*
CC(=O)Nc1ccc(NC(=O)C(C)OC(=O)c2ccc(OCc3c(C)noc3C)cc2)cc1 (stereo unspecified)	1	-6	-16	0	3	0	/
CC(=O)OC(C)(C)/C=C/C(=O)C(C)(O)C1C(O)CC2(C)C3CC=C4C(CC(O)C(=O)C4(C)C)C3(C)C(=O)CC12C (stereo unspecified)	-1	/	80*	/	34*	-3	90*
Cc1sc2ccccc2c1CC1=NCCN1	0	/	-14	/	-1	-3	/
CCOCCn1c(=NC(=O)CC)sc2cc(NC(C)=O)ccc21	/	/	/	/	/	5	/
COc1ccc(C(=O)CC(=O)c2ccc(C(C)(C)C)cc2)cc1	0	/	57*	/	0	-12	-11
Cc1ccc(S(=O)(=O)N2CCC3(CC2)OCCN3S(=O)(=O)c2cccs2)cc1	9	4	-18	5	2	-6	/
COC(=O)c1nn(-c2ccc3c(c2)CCN3C(C)=O)cc1O	1	27	82*	-2	2	-13	81*
C/C(=N\Nc1nc(N2CCCCC2)nc(N2CCOCC2)n1)c1ccccc1O	3	3	81*	1	-7	/	11
Cc1cc2sc3ccc(C#CC4(O)CCCCC4)cc3c(=O)c2cc1C	1	4	92*	-2	2	-3	93*
CSc1ccccc1NC(=O)C(C)N(C)CC(=O)N1CCN(Cc2ccccc2)CC1 (stereo unspecified)	1	/	74*	/	0	1	-10
Cc1ccc(C(=O)c2cc([N+](=O)[O-])ccc2N2CCOCC2)c(C)c1	0	40	75*	4	-6	7	86*
Cc1ccc2nc(-c3ccccc3)cn2c1	-5	36	87*	2	3	7	85*
CCN(CC)S(=O)(=O)c1ccc(N2CCOCC2)c(NC(=O)c2cc(-c3ccccn3)nc3ccccc23)c1	-1	8	66*	6	-3	3	24
CS(=O)(=O)[C@H]1CCN(C(=O)NCCc2ccccc2)C1	/	/	/	/	/	-19	/
CCn1c2ccccc2c2cc(NC(=O)CC(C)=NNC(=O)c3ccccc3N)ccc21	/	/	/	/	/	-2	/
Nc1ccc(Br)c2cccnc12	0	-11	-18	4	-4	33	/
CCC(C(=O)N1CCN(c2ccc(-c3ccncc3)nn2)CC1)c1ccccc1 (stereo unspecified)	/	/	/	/	/	3	/
O=C(c1ccc(Br)cc1)c1cc([N+](=O)[O-])ccc1N1CCCCC1	0	36	58*	6	-5	12	94*
O=C(Cc1ccc(Cl)cc1)N1CCN=C1SCc1ccc(F)cc1	/	/	/	/	/	-7	/
Oc1c(C(c2ccccn2)N2CCCCC2)cc(Cl)c2cccnc12 (stereo unspecified)	?	11	1	10	-1	96	/
Cc1nc2ncccc2c(=O)n1-c1ccc(F)c(NC(=O)c2ccccc2Br)c1	/	/	/	/	/	-16	/
COc1ccc(NC(=O)NCCn2nc(-c3cccnc3)ccc2=O)c(OC)c1	/	/	/	/	/	-18	/
O=C(CN1C(=O)c2ccccc2S1(=O)=O)c1ccc(F)cc1	0	-12	62*	-3	-5	-9	49
COCCn1c(C)cc(C2=NNC(=NC3CC3)SC2)c1C	0	20	92*	-3	-6	13	94*
SMILES	PfHsp40 yeast	BJeLR lethal	PrP UTR inh	RecA intein inh	PrPC TRFRET	PriA SSB inh	PrP UTR cherry
Cc1ccc(-c2n[nH]c(=S)n2/N=C/c2ccc(C)s2)cc1	-2	-3	66*	0	-2	/	8
O=C(N/N=C/c1ccccc1)c1[nH]c2ccc(Br)cc2c1-c1ccccc1	1	17	59*	9	15	i	88*
O=C(Nc1ccccc1)c1cnc2n(c1=O)CCS2	0	3	56*	1	-3	-10	-39
Cc1ccc(C(=O)Nc2cnc3ccccc3c2)cc1	-1	9	89*	2	-1	-3	87*
O=[N+]([O-])c1ccc(-[n+]2c(-c3ccccc3)cc(-c3ccccc3)cc2-c2ccccc2)cc1	0	-1	-18	0	-13	-8	/
CC(C)CCCCCCCCCCCCC(=O)NCC(=O)NC1C(O)C(O)C(Nc2ncnc3nc[nH]c23)OC1C(O)CO (stereo unspecified)	-2	/	89*	/	/	-9	86*
Cc1ccc(C(=O)N/N=C/c2ccc([N+](=O)[O-])s2)cc1	0	2	75*	-4	-27	/	77*
c1ccc2cc(Cn3c(Cc4cccc5ccccc45)nc4ccccc43)ccc2c1	/	/	/	/	/	-7	/
Cc1cc2nc(/C=C/c3cccnc3)[nH]c2cc1C	0	53*	66*	-5	-1	-20	84*
Cc1cc(C)c(C#N)c(Sc2nc(C)c([N+](=O)[O-])c(C)c2C#N)n1	/	/	/	/	1	/	/
CCOc1ccc(CC(=O)N2CCN(c3ccc(-c4ccc5c(c4)OCO5)nn3)CC2)cc1	/	/	/	/	/	1	/
CC(C)(C)c1csc(NC(=O)COc2ccc(Cl)cc2)n1	/	/	/	/	/	-27	/
O=C(Cc1cccs1)N1CCN=C1SCc1ccc([N+](=O)[O-])cc1	/	/	/	/	/	-7	/
CCCCN(C(=O)c1ccc(Cl)cc1)C1CC2CCC(C1)N2C (stereo unspecified)	-1	-5	72*	-6	-1	-26	-14
Cc1nn(-c2ccccc2)c(C)c1/C=N/NC(=O)c1cc(-c2cccs2)[nH]n1	2	39	68*	9	13	/	78*
CC1(C)C2CCC1(CS(=O)(=O)N1CCc3ccccc31)C(=O)C2 (stereo unspecified)	/	/	/	/	/	-17	/
O=C(NNC(=O)c1cccs1)c1ccco1	3	11	64*	1	-3	-4	88*
Cc1nc2ccc(NS(=O)(=O)c3ccc(C(F)(F)F)cc3)cc2c(=O)n1-c1ccc(F)cc1	/	/	/	/	/	0	/
O=C(CN(c1ccc(F)cc1)S(=O)(=O)c1ccc2c(c1)OCCO2)NCc1ccncc1	3	0	-16	1	-5	11	/
CCOC(=O)COc1cccc2c(=O)n(CC(=O)NCc3ccc(F)cc3)ccc12	0	22	60*	-1	-10	-10	84*
CN1C(=O)/C(=C\c2cc(I)c(O)c(I)c2)SC1=S	/	/	/	/	/	9	/
O=C(NCCc1ccccc1)c1ccc2c(c1)OCO2	1	5	58*	0	-1	0	?
CC(=O)OCC1OC(Oc2ccc(C(=O)Cc3ccc(OC(C)C)cc3)c(O)c2)C(OC(C)=O)C(OC(C)=O)C1OC(C)=O (stereo unspecified)	/	/	/	/	/	-2	/
CN1CCN(NC(=O)c2cc(-c3ccc(Br)s3)nc3ccccc23)CC1	-1	-11	3	-6	9	-2	/
O=C(c1ccsc1)N1CCC(N2CCC(Oc3ccccc3F)CC2)CC1	/	/	/	/	/	2	/

Compound activity from PubChem.
